In PubChem BioAssay (Tox21) one finds Potency and outcome data, which are given here for eight molecules.

Assay [1] can be described thus: qHTS assay for small molecule agonists of the p53 signaling pathway (AID 651631; calls by dose curve; also: nearly all actives have a fitted effect of over 15% in size). The procedure, abridged:
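Agonist mode screen using a stably integrated beta-lactamase gene under p53 response elements in HCT-116 cells. Compound exposure lasts 16 h at 37 °C; fluorescence intensity is measured following 2 h FRET substrate loading.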

A short description of assay [2]: qHTS assay for small molecule agonists of the p53 signaling pathway - cell viability (AID 651633; calls by dose curve;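 also: p53RE-bla HCT reporter cells with a stable beta-lactamase p53 reporter; series mostly up to about 83 µM; nearly all actives have a fitted effect of over 30% in size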). The essentials: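 p53RE-bla cells were treated with compound for 16 hours at 37 C. Cytotoxicity was then measured as CellTiter-Glo luminescence after 30 min at room temperature.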
Assay [3] in a line: qHTS assay for small molecules that induce genotoxicity in human embryonic kidney cells expressing luciferase-tagged ATAD5 - cell viability (AID 651634; calls by dose curve; also: nearly all actives have a fitted effect of over 25% in size). The essentials:
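Here HEK293T cells with the ATAD5 luciferase reporter are incubated with test compounds for 15.5 hr, and cytotoxicity is then gauged by measuring protease activity in live cells using fluorescence.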

A short description of assay [4]: qHTS assay for small molecule disruptors of the mitochondrial membrane potential - cell viability (AID 720634; calls by dose curve;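 also: human HepG2 liver cancer cells; series mostly up to about 83 µM; nearly all actives have a fitted effect of over 20% in size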). The essentials:
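Viability of HepG2 cells is scored from ATP content by luminescence; cells are exposed to compound for 1 hr at 37 C and 5% CO2, then dosed with m-MPI dye before the CellTiter-Glo reagent.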

A short description of assay [5]: qHTS assay to test for compound auto fluorescence at 590 nm (red) in HepG2 cells (AID 720674). The procedure, abridged:
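Fluorescence at 590 nm emission following 540 nm excitation was recorded from HepG2 wells one hour after compound transfer, with DMSO-only wells as vehicle and Rose Bengal sodium equivalency as the scale.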

The nature of assay [6]: qHTS assay to test for compound auto fluorescence at 535 nm (green) in HepG2 cells (AID 720675).
Assay [7] in a line: qHTS assay to test for compound auto fluorescence at 460 nm (blue) in HEK293 cells (AID 720678). The essentials: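 Triamterene serves as the blue fluorophore standard. Compound signal at 405/460 nm is read in HEK293 wells (2,000 cells, 10% dialyzed FBS) after overnight treatment at 37C.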
A short description of assay [8]: qHTS assay to test for compound auto fluorescence at 590 nm (red) in HEK293 cells (AID 720679). The procedure, abridged: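 We plated HEK293 cells in 10% dialyzed FBS medium, let them adhere for 4-5 hr, then added 23 nL compound. Overnight at 37C and 5% CO2 preceded fluorescence measurement at 540/590nm.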
Assay [9] can be described thus: qHTS assay to test for compound auto fluorescence at 535 nm (green) in HEK293 cells (AID 720680).
A short description of assay [10]: qHTS assay to test for compound auto fluorescence at 460 nm (blue) in HEK293 cell free culture (AID 720681). The procedure, abridged:
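Compounds were added to cell-free DMEM with 10% FBS and fluorescence read directly. The blue channel used 405 nm excitation and 460 nm emission, with triamterene as the reference fluorophore.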

The nature of assay [11]: qHTS assay to test for compound auto fluorescence at 535 nm (green) in HEK293 cell free culture (AID 720682). The essentials: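 No cells present: wells hold DMEM supplemented with 10% FBS, into which compound or vehicle is pinned. Green emission is then recorded (485 nm excitation, 535 nm emission) and scaled to fluorescein.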
Assay [12] in a line: qHTS assay to test for compound auto fluorescence at 590 nm (red) in HEK293 cell free culture (AID 720683). The essentials:
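Cell-free wells of DMEM with 10% FBS received compound, and intrinsic fluorescence was read at excitation/emission 540/590 nm. Values expressed as equivalence to Rose Bengal sodium.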

The nature of assay [13]: qHTS assay to test for compound auto fluorescence at 460 nm (blue) in HepG2 cell free culture (AID 720685). The procedure, abridged:
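Cell-free plates of MEM plus 10% FBS received 23 nL compound or DMSO vehicle; blue-channel (405/460 nm) intensity scored against triamterene as reference fluorophore.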

Assay [14] can be described thus: qHTS assay to test for compound auto fluorescence at 535 nm (green) in HepG2 cell free culture (AID 720686).
The nature of assay [15]: qHTS assay to test for compound auto fluorescence at 460 nm (blue) in HepG2 cells (AID 720687). The essentials: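 HepG2 cells in MEM with 10% FBS, attached overnight at 37 C, were exposed to compound or DMSO for 1 hr at 37 C, 5% CO2. Blue fluorescence was read at 405/460 nm, with triamterene as reference fluorophore.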
Assay [16] in a line: qHTS assay to test for compound auto fluorescence at 590 nm (red) in HepG2 cell free culture (AID 720684). The essentials: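 Rose Bengal sodium served as the reference for red signal. Test compounds were dispensed into serum-containing MEM (10% FBS) without cells, and plates were read at 540/590 nm.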
For assay [17], the target named is Glucocorticoid receptor (Homo sapiens) (UniProt P04150). Kind of assay: qHTS assay to identify small molecule agonists of the glucocorticoid receptor (GR) signaling pathway (AID 720691; active = well fitted activation curve with a large enough effect in the signal ratio in the repeat runs, not every such curve was filed as active; the % refers to the signal ratio). The procedure, abridged:
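Compounds in DMSO, alongside positive controls, were added to GR-bla HeLa reporter cells and incubated 18 h at 37 C; GRE-driven beta-lactamase was detected by fluorescence after 2 h with FRET substrate at room temperature.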

For assay [18] the target is unchanged. Kind of assay: qHTS assay to identify small molecule antagonists of the glucocorticoid receptor (GR) signaling pathway (AID 720692; active = well fitted inhibition curve with a large enough effect in the signal ratio in the repeat runs, not every such curve was filed as active; the % refers to the signal ratio). The procedure, abridged:
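In a 1536-well cell format, compounds were added 4 h after seeding GR-bla HeLa cells, together with dexamethasone at 5 nM final; reporter activity was measured by FRET-substrate fluorescence following 18 h at 37 C.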

A short description of assay [19]: qHTS assay for small molecule disruptors of the mitochondrial membrane potential (AID 720635). Also: potency is read from the fitted curve at half-maximal effect. The procedure, abridged: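 HepG2 cells exposed to compound 1 hr at 37C, then Mito-MPS dye 30 min. Ratio read of aggregate (540/590 nm) versus monomer (490/535 nm) fluorescence.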
Assay [20] in a line: qHTS assay for small molecules that induce genotoxicity in human embryonic kidney cells expressing luciferase-tagged ATAD5 (AID 651632). Also: nearly all actives have a fitted effect of over 15% in size. Also: potency is read from the fitted curve at half-maximal effect. The procedure, abridged:
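DMSO vehicle served as the control. HEK293T reporter cells, 16 hr at 37C, then 30 min Amplite at room temperature; ATAD5 induction is measured as luciferase activity.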

Records with an inconclusive call do not appear. Activity calls are given as the source filed them. Unless noted, calls follow the shape of the dose curve; as a rule, active = well fitted curve in the direction sought with a large enough effect in the repeat runs; inconclusive = weak or mixed curves; inactive = no such curve, though single readings can be large; an effect the other way counts as inactive or inconclusive.

Chain of Glucocorticoid receptor (Homo sapiens) (P04150 whole entry, looked up): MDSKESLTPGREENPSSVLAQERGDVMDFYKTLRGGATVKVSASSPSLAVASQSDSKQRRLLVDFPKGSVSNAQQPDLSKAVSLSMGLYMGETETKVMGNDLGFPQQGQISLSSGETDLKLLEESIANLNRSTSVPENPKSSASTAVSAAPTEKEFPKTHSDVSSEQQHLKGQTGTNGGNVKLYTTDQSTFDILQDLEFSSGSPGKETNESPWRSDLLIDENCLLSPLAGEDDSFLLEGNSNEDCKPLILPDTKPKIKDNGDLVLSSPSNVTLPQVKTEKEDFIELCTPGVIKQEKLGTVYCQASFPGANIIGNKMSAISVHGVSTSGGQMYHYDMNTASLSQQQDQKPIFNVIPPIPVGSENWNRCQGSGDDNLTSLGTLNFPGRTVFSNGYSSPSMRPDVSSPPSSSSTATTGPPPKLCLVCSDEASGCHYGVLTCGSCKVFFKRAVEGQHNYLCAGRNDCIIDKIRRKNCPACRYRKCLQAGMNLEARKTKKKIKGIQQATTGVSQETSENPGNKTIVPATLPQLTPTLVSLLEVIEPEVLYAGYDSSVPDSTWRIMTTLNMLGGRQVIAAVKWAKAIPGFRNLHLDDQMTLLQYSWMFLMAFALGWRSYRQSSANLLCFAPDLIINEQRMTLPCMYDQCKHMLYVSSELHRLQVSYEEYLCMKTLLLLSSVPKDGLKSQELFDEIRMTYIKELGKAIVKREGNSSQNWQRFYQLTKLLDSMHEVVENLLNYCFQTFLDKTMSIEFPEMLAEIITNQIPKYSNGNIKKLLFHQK

As to `CC(C)NC[C@@H](O)COc1cccc2ccccc12`, the Potency result in [1], in assay [2], in assay [3] and in assay [4] was “inactive” each time. For the same molecule, the outcome in assay [5], in assay [6], in assay [7], in [8], in assay [9] and in assay [10] was inactive. Moreover, the outcome in assay [11], in assay [12], in assay [13], in assay [14] and in assay [15] was inactive.
For the molecule `COc1ccc(S(=O)(=O)Nc2nnc(CC(C)C)s2)cc1`, the Potency entry in assay [1], in assay [2], in assay [3], in [4], in [17] and in assay [18] was “inactive” throughout. For the same molecule, the result in [5], in assay [6], in [7], in assay [8], in assay [9] and in assay [11] was inactive. Also, the molecule was classed as inactive in assay [12], in [16], in assay [13] and in assay [15].
`CC(C)C(=O)OCC(C)(C)C(O)C(C)C` (configuration not stated): the Potency result in [1], in assay [2], in assay [3], in [4], in assay [19] and in assay [17] was “inactive” in each case. In addition, the molecule was classed as inactive in assay [5], in [7], in [8], in assay [10], in [11] and in assay [12]. The call in assay [16], in assay [13], in assay [14] and in [15] was inactive.
On to `O=C(O)CN(CCN(CC(=O)O)CC(=O)O)CCN(CC(=O)O)CC(=O)O`, for which, in assay [20], the Potency was 26.6 µM (active). Also, the Potency entry in assay [2], in assay [3], in [4], in [19] and in assay [17] was “inactive” in each case. The outcome in assay [5], in assay [6], in [7], in [8], in [9] and in [10] was inactive. Further, the outcome in [11], in assay [12], in assay [16], in assay [13], in assay [14] and in [15] was inactive.
On to `CC(C)C(=O)OC/C=C/c1ccccc1`, for which the Potency result in assay [1], in [2], in assay [3], in assay [4], in assay [19] and in assay [17] was “inactive” in each case. Also, in [18], the Potency entry was “inactive”. Further, the result in assay [5], in [7], in assay [8], in assay [9], in assay [10] and in assay [11] was inactive. Further, the result in [16], in [13], in [14] and in [15] was inactive.
For the molecule `Cc1ccc(C(C)C)cc1O`, the Potency result in assay [20], in [2], in assay [3], in [4], in [17] and in [18] was “inactive” each time. Moreover, the Potency in assay [19] was 48.6 µM (active). Also, the result in [5], in [6], in assay [7], in assay [8], in assay [9] and in assay [10] was inactive. Further, the outcome in assay [11], in [12], in assay [16], in [13] and in assay [15] was inactive.
Consider `CCOc1ccccc1N`, for which the Potency entry in assay [1], in [2], in assay [3], in assay [4], in assay [19] and in assay [17] was “inactive” throughout. The Potency entry in assay [18] is “inactive”. The outcome in assay [5], in assay [6], in assay [7], in assay [8], in assay [9] and in assay [10] was inactive. Moreover, the molecule was called inactive in assay [11], in assay [16] and in assay [15].
Consider `CCCN(CCC)C(=O)C(CCC(=O)O)NC(=O)c1ccccc1` (configuration not stated), for which the Potency entry in assay [1], in [2], in assay [3] and in assay [17] was “inactive” in each case. The molecule was called inactive in assay [5], in [6], in assay [7], in assay [8], in [9] and in [10]. Also, the molecule was called inactive in assay [11], in assay [12], in assay [16], in [13], in assay [14] and in assay [15].
